Inconclusive results are not listed. Where a call stands in place of a potency, no number is given. Calls of active or inactive are those of the source. Calls follow the shape of the dose curve; as a rule, active = well fitted inhibition curve with a large enough effect; inconclusive = small, poorly fitted or top-dose-only effect; inactive = no such curve, though single readings can be large or run the other way.
What follows are molecules tested on Zika virus NS2B-NS3 protease (linked construct) (assay: Primary screen NINDS Rhodamine qHTS for Zika virus inhibitors (AID 1347160; also: nearly all actives have a fitted effect of over 55% in size)). Settings: purified NS2B-NS3 protease, Rhodamine110 substrate fluorescence; series mostly up to 57.1 µM.
In short: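 Aprotinin served as in-plate control. Conditions: 25 nM linked NS2B-NS3, pH 8.0 Tris buffer, titrated compounds, 15 min preincubation and 15 min reaction with 1.5 microM Rhod110 substrate at room temperature.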
Potency is read from the fitted curve at half-maximal effect.

SMILES | Potency
CC(=O)O[C@@]12CO[C@@H]1C[C@H](O)[C@@]1(C)C(=O)[C@H](O)C3=C(C)[C@@H](OC(=O)[C@H](O)[C@@H](NC(=O)OC(C)(C)C)c4ccccc4)C[C@@](O)([C@@H](OC(=O)c4ccccc4)C12)C3(C)C (some centres undefined) | inactive
C=C1CC[C@H]2C(=C)CC[C@H]3C(=C)C(=O)O[C@@H]3[C@@H]12 | inactive
CC[C@H]1CN(c2nc(N)c(C(N)=O)nc2Cl)CCN1C1CCN(Cc2ccc(Cl)cc2)CC1 | inactive
C/C(=C\CCC(C)C1=CCC2(C)OC3=C(CC12)C(=O)C(O)CC3)CO (centres undefined) | inactive
C=C1[C@@H](OC(C)=O)CC[C@@]2(C)[C@@H](OC(C)=O)[C@H](OC(C)=O)C3=C(C)C[C@H](OC(=O)C(C)CC)[C@@H]([C@@H](OC(C)=O)[C@H]12)C3(C)C (some centres undefined) | inactive
C[C@H]1CC[C@@]2(OC1)O[C@H]1CC3[C@@H]4CC[C@@H]5C[C@@H](O[C@@H]6O[C@H](CO)[C@@H](O[C@@H]7O[C@H](CO[C@@H]8OC[C@@H](O)[C@H](O)[C@H]8O)[C@@H](O[C@@H]8O[C@H](CO)[C@H](O)[C@H](O)[C@H]8O)[C@H](O)[C@H]7O)[C@H](O)[C@H]6O)CC[C@]5(C)C4CC[C@]3(C)[C@H]1[C@@H]2C (some centres undefined) | inactive
CC(=O)OCC(=O)[C@@]12O[C@@H]1C[C@H]1[C@@H]3CC=C4C[C@@H](O)CC[C@]4(C)[C@H]3CC[C@@]12C | inactive
O=C(Nc1cccc2cccnc12)c1ccc(N2C(=O)[C@@H]3C4C=CC(C4)[C@@H]3C2=O)cc1 | inactive
CC(=O)NC(C(=O)O[C@H]1CCC(C)(C)[C@@H]2CC=C3C(=O)OCC3(O)[C@@]12C)C(C)C (some centres undefined) | inactive
O=C(Nc1ccc(-n2nc(C(F)(F)F)cc2C(F)(F)F)cc1)c1ccncc1F | inactive
O=C(NCC1(c2nc(-c3ccccc3)cs2)CCOCC1)c1cccc(-c2noc(C(F)(F)F)n2)c1 | inactive
COC(=O)c1sccc1S(=O)(=O)Nc1ccc(Nc2ccccc2)cc1OC | inactive
CC(C)c1ccc(NC(=O)Cn2cnc3c2c(=O)n(C)c(=O)n3C)cc1 | inactive
Clc1ccc(Nc2nc3ccccc3c3nc(C4CCCCC4)[nH]c23)cc1Cl | inactive
NS(=O)(=O)Nc1ncnc(OCCOc2ncc(Br)cn2)c1-c1ccc(Br)cc1 | inactive
CS/C=C/C(=O)O[C@@H]1CCC2=CC(=O)C(=C(C)C)C[C@]2(C)[C@H]1C | inactive
Cc1cnn(-c2ccccc2)c1NC(=O)COCc1ccccc1 | inactive

SMILES | Potency
COc1cc(CCC2=NN=C(NC(=O)c3ccc(N4C[C@@H](C)N[C@@H](C)C4)cc3)C2)cc(OC)c1 | inactive
CNCCC(c1cccs1)c1ccc(O)c2ccccc12 (centres undefined) | inactive
CC(=O)OC/C(=C/C(=O)O)CC[C@@H]1C(C=O)=CC[C@@H]2C(C)(C)CCC[C@@]12C | inactive
CC[C@@H](C)Nc1cc(C(=O)NC2CC3CCC(C2)N3c2ccc(C(=O)C3CC3)cn2)c(C)cc1C(N)=O (some centres undefined) | inactive
CN1CCC(NC(=O)c2cc(-c3c(O)cc(O)cc3Oc3ccc([N+](=O)[O-])cc3)on2)CC1 | inactive
Cc1cc2c(cc1N1C(=O)c3cccc4c(CCCO)ccc(c34)C1=O)n(C)c(=O)n2C | inactive
O=C(Nc1ccc(N2C(=O)[C@@H]3[C@H](C2=O)[C@@H]2C=C[C@H]3C2)c(Cl)c1)c1ccccn1 | inactive
CC(=O)C1(C)CCC2C3C=C(C)C4=CC(=O)CCC4(C)C3CCC21C (centres undefined) | inactive
COc1cc(OC)c(NC(=O)c2ccc(Cc3cc4c(cc3C)C(C)(C)CCC4(C)C)o2)c(OC)c1 | inactive
C/C=C(\C)[C@@H]1C(C)=C[C@@H]2[C@H]([C@@H]1/C=C/C=C/C(=O)O)[C@@H](C)CC[C@@H]2O | inactive
COc1c2c(nc3occc13)C(CC=C(C)C)(OC)C(O)CC2 (centres undefined) | inactive
C=C1C(=O)O[C@@H]2C[C@H](C)C3=CC(=O)[C@H](O)[C@@]3(C)C[C@H]12 | inactive
C=C1CCCC2(C)CCC(C(C)(C)OC3OC(C)C(O)C(O)C3OC(=O)/C(C)=C\C)CC12 (centres undefined) | inactive
CC(=O)OC1CC(C)C2(CCC3(CC(=O)OC3O)O2)C2(C)CCCC(C)(C)C12 (centres undefined) | inactive
CC(C)(CNC(=O)c1cccc(-c2noc(C(F)(F)F)n2)c1)c1coc(-c2ccccc2)n1 | inactive
N#Cc1ccc(-c2ccc(S(=O)(=O)Nc3cccc(N)n3)cc2)cc1 | inactive
CCC/C=C/C=C/C1CC(O)C2(O)C(=O)OCC12 (centres undefined) | 20 µM (active)

Source: PubChem BioAssay (NCATS)
